# Screening data from PubChem.
# Hits are enriched below; roughly 15% of the tested compounds scored in any of these assays.
# Pf growth 96h = P. falciparum growth inhibition at 96 hours; P. falciparum luciferase reporter growth, 96 h; Potency, µM (doses to about 28.7 µM), without a hit: at the top dose activity change, negative = inhibition, usual class: inhibitors; actives 6.9% (n = 320,000); AID 504834; note: potency is the fitted concentration of half-maximal effect; % is set by controls: 0 for no effect and ±100 for the full control effect
#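 Infected RBCs, 2% Hct / 0.05% parasitemia final; luciferase-reporter P. falciparum; cpd 96 h, 37 C, 5% CO2; luciferase detection reagent; luminescence.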
# Pf growth 48h = P. falciparum growth inhibition at 48 hours (one generation); P. falciparum luciferase growth in erythrocytes, 48 h; Potency, µM (series often up to 28.7 µM), inactives show at the top dose activity change, negative = inhibition, hits mostly inhibitors; actives 5.9% (n = 310,000); note: potency is the fitted concentration of half-maximal effect; % is set by controls: 0 for no effect and ±100 for the full control effect
#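 Here the parasites carry a stable luciferase gene and grow inside erythrocytes in Albumax-based RPMI medium with compound for one erythrocytic cycle. Activity is scored as loss of luminescent signal.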
# SARS PLP yeast = blocks SARS-CoV papain-like protease in a yeast assay; S. cerevisiae expressing SARS-CoV PLpro, growth rescue; Potency, µM (series often up to 32.9 µM), for inactives: top-dose activity, positive = growth rescue, hits mostly activators; actives 0.19% (n = 330,000); AID 485353; calls by dose curve; note: potency is the fitted concentration of half-maximal effect; 0% is about no effect; nearly all actives have a fitted effect of over 55% in size
# Sm TGR block = inhibitors of Schistosoma mansoni thioredoxin glutathione reductase; Q962Y6; purified TGR, DTNB reduction, TNB absorbance 405 nm; actives 3% (n = 360,000); Potency, µM (top dose mostly 114 µM), inactives show at the top dose activity change, negative = inhibition, usual class: inhibitors; note: potency is the fitted concentration of half-maximal effect; % is set by controls: 0 for no effect and ±100 for the full control effect; nearly all actives have a fitted effect of over 60% in size
#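 TGR 20 nM + NADPH 100 uM (dispensed conc.), cpd preinc 15 min RT; start with NADPH (500 uM addition) then DTNB (15 mM addition). Kinetic TNB absorbance, 405 nm filter. Four-parameter Hill fit across titration.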
# HCV inhibitor = HCV inhibition; AID 651820; actives 3.4% (n = 340,000); Potency, µM (series often up to 41.8 µM), for the others: at the highest dose activity change, negative = inhibition, hits mostly inhibitors; Huh7.5.1 HCVcc-Cre infection, luciferase reporter, 44 h; note: potency is the fitted concentration of half-maximal effect; % is set by controls: 0 for no effect and ±100 for the full control effect
#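 After 44 h co-culture of compound, cells and HCVcc-Cre (~0.5 moi), substrate is added for 15 min at room temperature and luciferase measured over 15 sec. Cells were seeded at 1,000/well and pre-cultured 4 h.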
# HCMV inh = blocks human cytomegalovirus replication. HFF cells, HCMV-luciferase reporter, 72 h; active compounds read low. activity change, negative = inhibition, % at 57.5 µM. actives 4.5% (n = 410,000). AID 1259415; in the data active = activity change below about -60%; inconclusive = no clear call, values can overlap the other calls; inactive = above about -39%; note: % is set by controls: 0 for no effect and ±100 for the full control effect
#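 Two compound doses tested in HFFs infected with HCMV-luciferase, MOI 1 PFU/cell, 72 h at 37C. Lysate luminescence read with OneGlo; data normalized against buffer-only and 10uM Salinomycin inhibitor controls.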
# The depositor's hits bear a star; ? = inconclusive; / = no result shown; [ ] = remark or other dose. Unless noted, calls come from the whole dose curve; as a rule, active = well fitted curve in the direction sought with a large enough effect; inconclusive = small, poorly fitted or top-dose-only effect, or another doubt; inactive = no such curve, though single readings can be large; an effect the other way counts as inactive or inconclusive.
SMILES,Pf growth 96h,Pf growth 48h,SARS PLP yeast,Sm TGR block,HCV inhibitor,HCMV inh
COc1ccc(CCN2C(=O)CSC2c2ccc(F)cc2)cc1 (configuration not stated),-30%,-16%,1%,-13%,-20%,-18
CN(N=Nc1nc[nH]c1C(=O)NN)C1CCCCC1,/,/,/,/,20%,15
CN1OC(C)(CC(=O)N2CCc3ccccc3C2)N=C1c1ccco1 (configuration not stated),/,/,/,/,/,-11
CN(C)c1ccc(C(=O)C=Cc2ccc([N+](=O)[O-])cc2)cc1,/,/,/,/,/,-19
CC(C)N1CCCC(C)(C(=O)Nc2ccccc2)C1 (configuration not stated),/,/,/,/,/,1
Cc1nn(-c2ccccc2)nc1CNC(=O)C1CCC1,60%,30%,-1%,3%,-3%,11
CNc1nc(OC)nc(N2CCOCC2)n1,-8%,12%,5%,0%,12%,21
O=C(Nc1nc2ccccc2s1)c1cc(-c2ccco2)nc2ccccc12,41%,35%,6%,-33%,?,?
O=C(N/N=C/c1cc([N+](=O)[O-])ccc1O)C12CC3CC(CC(C3)C1)C2,34%,8.3µM*,?,0%,?,5
CCOCCCn1c(=N)c(S(=O)(=O)c2ccc(Cl)cc2)cc2c(=O)n3cccc(C)c3nc21,/,/,/,-4%,/,-4
O=S(=O)(c1ccc(Oc2ncnc3scc(-c4ccccc4)c23)cc1)N1CCOCC1,-8%,?,?,4%,10µM*,-16
CCOC(=O)c1ccc(NC(=O)Cn2cnc3sc(C(=O)OCC)c(C)c3c2=O)cc1,/,/,/,6%,/,-11
COc1ccc2[nH]c(=O)c(CN(CCN3CCCC3)C(=O)Nc3ccccc3Cl)cc2c1,22%,?,-2%,-26%,-24%,-88*
COc1ccc(-c2ccc(N(C)C)cc2)cc1[C@H]1[C@@H]2C=CCC[C@@]2(C)C(=O)N1Cc1ccccc1,9.3µM*,9.3µM*,-4%,?,-2%,19
Cc1cc(C)nc(NC(=O)c2ccc(C)o2)n1,2%,38%,-7%,-20%,5%,-98*
O=S(=O)(c1ccc(Cl)cc1)N1CCN(c2ncnc3sccc23)CC1,/,/,2%,/,?,-69*
Cn1cc(C(=O)NC2CCCCC2)c(=O)c2cc(S(=O)(=O)N3CCOCC3)ccc21,?,?,6%,2%,13%,21
Cc1noc(/C=C/c2ccccc2F)c1S(=O)(=O)N1CCC(C(=O)Nc2ccc(C#N)cc2)CC1,/,/,/,2%,/,12
CC(=O)c1ccc(-n2c(CCC(=O)O)ccc2-c2ccc(Br)cc2)cc1,14%,10%,0%,?,2%,-33
CCCCc1ccc(/C=C2/C(=O)ON=C2c2ccccc2)s1,10µM*,-2%,11%,6%,2%,-31
CCC(C)NC(=O)c1ccc2c(c1)N(Cc1cccc(Cl)c1)C(=O)c1ccccc1S2=O (configuration not stated),/,/,/,9%,/,0
COc1ccc(NC(=O)COC(=O)/C=C/C(=O)OCC(=O)Nc2ccc(OC)c(Cl)c2)cc1Cl,1%,23%,3%,?,0%,-20
Cn1c(=O)n(C)c2cc(NS(=O)(=O)c3ccc4c(c3)CCCC4)ccc21,/,-71%,2%,1%,?,-107*
CCCCOc1ccc(C(=O)NCC(=O)NCCOc2ccccc2OC)cc1,-3%,-8%,3%[6.58 µM],5%,13µM*,-1
O=C(NCCN1CCOCC1)c1ccccc1N1C(=O)[C@@H]2Cc3c([nH]c4ccccc34)C(c3ccc(F)cc3)N2C1=O (some centres not stated),?,?,8%,-23%,-18%,-75*
SMILES,Pf growth 96h,Pf growth 48h,SARS PLP yeast,Sm TGR block,HCV inhibitor,HCMV inh
CSc1nc2ccccc2n1CC(=O)Nc1c(C)cccc1C,7.4µM*,2%,18%,6%,-1%,69
CCCCC(CC)CNC(=O)C(Cc1ccccc1)NS(=O)(=O)c1ccc2c(c1)CCC(=O)N2 (configuration not stated),12µM*,?,-2%,5%,?,?
CN1C(=O)C(c2nnc(Nc3cccc4ccccc34)s2)C2CC1(C)Oc1ccccc12 (configuration not stated),4.7µM*,?,11%,-1%,?,-3
CCCN1C(=O)/C(=C/c2ccc(C)s2)NC1=S,26%,-6%,25%,?,-8%,-32
Cc1ccc2c(c1)c1c3n2CCN(CCC#N)C3CCC1 (configuration not stated),/,/,/,/,/,-27
COc1cccc(CNC(=O)CCc2ccc(OC)c(OC)c2)c1,-2%,/,1%,-13%,18%,5
Cc1ccc(CNc2nc(N)c([N+](=O)[O-])c(NCc3ccccc3)n2)cc1,4%,16%,-10%,10%,0%,-61*
COc1ccc(-n2nnc3c(SCC(=O)NCC4CCCO4)ncnc32)cc1 (configuration not stated),0%,?,-2%,12%,-5%,-2
CC(C)(C)c1cc(CCC(=O)NN)cc(C(C)(C)C)c1O,0%,?,2%,-5%,4%,-12
O=C(COC(=O)c1cc([N+](=O)[O-])ccc1N1CCOCC1)c1ccccc1Cl,16%,15%,19%,-24%,?,9
COc1ccc(CC(=O)OC(C)C(=O)Nc2c(C)n(C)n(-c3ccccc3)c2=O)cc1OC (configuration not stated),/,/,-3%,/,?,53
COc1ccc(C(=O)Nc2nc(CC(=O)NCCc3cccc(OC)c3)cs2)cc1,?,-24%,-7%,-7%,?,-9
CCOc1ccc(OCC)c(NC(=O)Cn2nc(CC)n3c(cc4sccc43)c2=O)c1,/,/,/,0%,/,1
CCOc1ccccc1C(=O)Nc1ccc(S(=O)(=O)Nc2nccc(C)n2)cc1,13µM*,-10%,-3%,32µM*,5%,40
CCOc1ccc(/C=N/N2C(C)CCCC2C)cc1OC (configuration not stated),10µM*,/,-2%,25%,17%,26
